Measurements: paper PMC11006913
Where a chain is given by its changes, count along the chain named.

target: T1, SIX6 (Homo sapiens, UniProt O95475 114-200, T139Q); assay: PBM; 200 nM protein, PBS; conditions: dsDNA, one strand shown
T1 sequence: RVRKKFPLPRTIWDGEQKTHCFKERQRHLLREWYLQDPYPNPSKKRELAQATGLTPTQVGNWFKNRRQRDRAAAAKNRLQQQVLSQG

In order of rising binding signal:
1. GCGCGCCC  8.77 upbm affinity estimate (log intensity, higher = more binding, comparable within an allelic series)
2. GGCGGAAC  8.82 upbm affinity estimate (log intensity, higher = more binding, comparable within an allelic series)
3. CAAGGCCC  8.93 upbm affinity estimate (log intensity, higher = more binding, comparable within an allelic series)
4. GCTTGGCC  9.01 upbm affinity estimate (log intensity, higher = more binding, comparable within an allelic series)
5. ATGATATG  11.3 upbm affinity estimate (log intensity, higher = more binding, comparable within an allelic series)
6. AATGATAC  11.3 upbm affinity estimate (log intensity, higher = more binding, comparable within an allelic series)

target: HOXC9 (Homo sapiens, UniProt P31274 178-260); assay: PBM; 200 nM protein, PBS; conditions: dsDNA, one strand shown
Sequence (P31274 178-260): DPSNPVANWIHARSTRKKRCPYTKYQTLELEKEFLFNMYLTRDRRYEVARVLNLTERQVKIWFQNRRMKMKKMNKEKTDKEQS

In order of falling binding signal:
1. GCCATTAA  13 upbm affinity estimate (log intensity, higher = more binding, comparable within an allelic series)
2. CCATTAAC  12.7 upbm affinity estimate (log intensity, higher = more binding, comparable within an allelic series)
3. AGTTAATG  12.5 upbm affinity estimate (log intensity, higher = more binding, comparable within an allelic series)
4. ACGCATTA  11.2 upbm affinity estimate (log intensity, higher = more binding, comparable within an allelic series)
5. GCTTGGCC  9.78 upbm affinity estimate (log intensity, higher = more binding, comparable within an allelic series)
6. CCCCTCCC  9.76 upbm affinity estimate (log intensity, higher = more binding, comparable within an allelic series)
7. CGAGCGAC  9.72 upbm affinity estimate (log intensity, higher = more binding, comparable within an allelic series)
8. GGGGTACC  9.67 upbm affinity estimate (log intensity, higher = more binding, comparable within an allelic series)
9. GGCACCAC  9.66 upbm affinity estimate (log intensity, higher = more binding, comparable within an allelic series)
10. CCCCTCGG  9.64 upbm affinity estimate (log intensity, higher = more binding, comparable within an allelic series)
11. CCGGGAGG  9.63 upbm affinity estimate (log intensity, higher = more binding, comparable within an allelic series)
12. CCCCATGC  9.6 upbm affinity estimate (log intensity, higher = more binding, comparable within an allelic series)
13. CTGGGACC  9.59 upbm affinity estimate (log intensity, higher = more binding, comparable within an allelic series)
14. CGGGCACG  9.57 upbm affinity estimate (log intensity, higher = more binding, comparable within an allelic series)
15. CCGTCCGC  9.48 upbm affinity estimate (log intensity, higher = more binding, comparable within an allelic series)
16. CGGAGGGA  9.45 upbm affinity estimate (log intensity, higher = more binding, comparable within an allelic series)
17. CCCCCTGA  9.4 upbm affinity estimate (log intensity, higher = more binding, comparable within an allelic series)

target: MSX2 (Homo sapiens, UniProt P35548 130-214, R199I); assay: PBM; 200 nM protein, PBS; conditions: dsDNA, one strand shown
Sequence (P35548 130-214 R199I): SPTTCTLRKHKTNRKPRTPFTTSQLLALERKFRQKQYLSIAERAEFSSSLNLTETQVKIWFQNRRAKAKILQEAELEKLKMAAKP

In order of rising binding signal:
1. CCCGGACG  9.41 upbm affinity estimate (log intensity, higher = more binding, comparable within an allelic series)
2. GCCAGGGC  9.52 upbm affinity estimate (log intensity, higher = more binding, comparable within an allelic series)
3. GCGCGCCC  9.61 upbm affinity estimate (log intensity, higher = more binding, comparable within an allelic series)

target: ALX3 (Homo sapiens, UniProt O95076 139-225, N203Q); assay: PBM; 200 nM protein, PBS; conditions: dsDNA, one strand shown
Sequence (O95076 139-225 N203Q): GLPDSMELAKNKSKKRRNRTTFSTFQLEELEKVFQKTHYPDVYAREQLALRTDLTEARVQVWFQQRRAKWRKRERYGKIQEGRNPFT

In order of falling binding signal:
1. CGAGCGAC  7.8 upbm affinity estimate (log intensity, higher = more binding, comparable within an allelic series)
2. GACCCAGC  7.75 upbm affinity estimate (log intensity, higher = more binding, comparable within an allelic series)
3. GCCGCAGC  7.73 upbm affinity estimate (log intensity, higher = more binding, comparable within an allelic series)

target: HOXD13 (Homo sapiens, UniProt P35453 263-343, T313R); assay: PBM; 200 nM protein, PBS; conditions: dsDNA, one strand shown
Sequence (P35453 263-343 T313R): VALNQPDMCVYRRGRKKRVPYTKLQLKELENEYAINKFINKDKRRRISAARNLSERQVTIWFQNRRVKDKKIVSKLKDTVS

In order of rising binding signal:
1. CCCCCTGC  9.12 upbm affinity estimate (log intensity, higher = more binding, comparable within an allelic series)
2. CCCCTCCC  9.44 upbm affinity estimate (log intensity, higher = more binding, comparable within an allelic series)
3. AGAGGGGC  9.48 upbm affinity estimate (log intensity, higher = more binding, comparable within an allelic series)

target: T2, SIX6 (Homo sapiens, UniProt O95475 114-200, T165A); assay: PBM; 200 nM protein, PBS; conditions: dsDNA, one strand shown
T2 sequence: T1 sequence with Q26T, T52A

In order of rising binding signal:
1. GCGCGCCC  8.75 upbm affinity estimate (log intensity, higher = more binding, comparable within an allelic series)
2. GGCGGAAC  8.85 upbm affinity estimate (log intensity, higher = more binding, comparable within an allelic series)
3. CAAGGCCC  8.92 upbm affinity estimate (log intensity, higher = more binding, comparable within an allelic series)
4. GCTTGGCC  8.94 upbm affinity estimate (log intensity, higher = more binding, comparable within an allelic series)
5. ATGATATG  11.2 upbm affinity estimate (log intensity, higher = more binding, comparable within an allelic series)
6. AATGATAC  11.4 upbm affinity estimate (log intensity, higher = more binding, comparable within an allelic series)

target: HOXC9 (Homo sapiens, UniProt P31274 178-260, R193K); assay: PBM; 200 nM protein, PBS; conditions: dsDNA, one strand shown
Sequence (P31274 178-260 R193K): as the sequence (P31274 178-260) above, with R16K counted along it

In order of falling binding signal:
1. GCCATTAA  12.8 upbm affinity estimate (log intensity, higher = more binding, comparable within an allelic series)
2. CCATTAAC  12.7 upbm affinity estimate (log intensity, higher = more binding, comparable within an allelic series)
3. AGTTAATG  12.5 upbm affinity estimate (log intensity, higher = more binding, comparable within an allelic series)
4. ACGCATTA  11.2 upbm affinity estimate (log intensity, higher = more binding, comparable within an allelic series)
5. CGAGCGAC  9.67 upbm affinity estimate (log intensity, higher = more binding, comparable within an allelic series)
6. GGCACCAC  9.65 upbm affinity estimate (log intensity, higher = more binding, comparable within an allelic series)
7. GCTTGGCC  9.65 upbm affinity estimate (log intensity, higher = more binding, comparable within an allelic series)
8. CCCCTCCC  9.62 upbm affinity estimate (log intensity, higher = more binding, comparable within an allelic series)
9. CCCCTCGG  9.54 upbm affinity estimate (log intensity, higher = more binding, comparable within an allelic series)
10. CCGGGAGG  9.49 upbm affinity estimate (log intensity, higher = more binding, comparable within an allelic series)
11. CGGGCACG  9.49 upbm affinity estimate (log intensity, higher = more binding, comparable within an allelic series)
12. GGGGTACC  9.47 upbm affinity estimate (log intensity, higher = more binding, comparable within an allelic series)
13. CCCCATGC  9.46 upbm affinity estimate (log intensity, higher = more binding, comparable within an allelic series)
14. CTGGGACC  9.43 upbm affinity estimate (log intensity, higher = more binding, comparable within an allelic series)
15. CGGAGGGA  9.42 upbm affinity estimate (log intensity, higher = more binding, comparable within an allelic series)
16. CCGTCCGC  9.36 upbm affinity estimate (log intensity, higher = more binding, comparable within an allelic series)
17. CCCCCTGA  9.32 upbm affinity estimate (log intensity, higher = more binding, comparable within an allelic series)

target: HOXA2 (Homo sapiens, UniProt O43364 129-215, R185K); assay: PBM; 200 nM protein, PBS; conditions: dsDNA, one strand shown
Sequence (O43364 129-215 R185K): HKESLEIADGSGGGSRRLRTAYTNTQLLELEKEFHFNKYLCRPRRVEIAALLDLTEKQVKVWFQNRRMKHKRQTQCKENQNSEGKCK

In order of rising binding signal:
1. CACGGGGG  10.1 upbm affinity estimate (log intensity, higher = more binding, comparable within an allelic series)
2. CCCCTCGG  10.3 upbm affinity estimate (log intensity, higher = more binding, comparable within an allelic series)
3. GCCAGGGC  10.3 upbm affinity estimate (log intensity, higher = more binding, comparable within an allelic series)
4. CCATTAAC  13.1 upbm affinity estimate (log intensity, higher = more binding, comparable within an allelic series)

target: HOXD13 (Homo sapiens, UniProt P35453 263-343); assay: PBM; 200 nM protein, PBS; conditions: dsDNA, one strand shown
Sequence (P35453 263-343): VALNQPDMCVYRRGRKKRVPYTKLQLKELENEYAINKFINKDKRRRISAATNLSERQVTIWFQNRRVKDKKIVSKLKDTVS

In order of rising binding signal:
1. CCCCCTGC  9.26 upbm affinity estimate (log intensity, higher = more binding, comparable within an allelic series)
2. CCCCTCCC  9.54 upbm affinity estimate (log intensity, higher = more binding, comparable within an allelic series)
3. AGAGGGGC  9.71 upbm affinity estimate (log intensity, higher = more binding, comparable within an allelic series)

target: HOXA4 (Homo sapiens, UniProt Q00056 201-287); assay: PBM; 200 nM protein, PBS; conditions: dsDNA, one strand shown
Sequence (Q00056 201-287): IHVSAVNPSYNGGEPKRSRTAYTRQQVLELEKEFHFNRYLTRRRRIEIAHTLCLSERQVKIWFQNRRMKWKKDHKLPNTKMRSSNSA

In order of rising binding signal:
1. CCCCCTGC  9.54 upbm affinity estimate (log intensity, higher = more binding, comparable within an allelic series)
2. GCCAGGGC  9.7 upbm affinity estimate (log intensity, higher = more binding, comparable within an allelic series)
3. CGGAGGGA  9.76 upbm affinity estimate (log intensity, higher = more binding, comparable within an allelic series)
4. CCAGGGCC  9.79 upbm affinity estimate (log intensity, higher = more binding, comparable within an allelic series)
5. CCCTTCCG  10 upbm affinity estimate (log intensity, higher = more binding, comparable within an allelic series)
6. GGGAGGAC  10.1 upbm affinity estimate (log intensity, higher = more binding, comparable within an allelic series)
7. CCATTAAC  13.8 upbm affinity estimate (log intensity, higher = more binding, comparable within an allelic series)

target: HOXC10 (Homo sapiens, UniProt Q9NYD6 254-340, K271E); assay: PBM; 200 nM protein, PBS; conditions: dsDNA, one strand shown
Sequence (Q9NYD6 254-340 K271E): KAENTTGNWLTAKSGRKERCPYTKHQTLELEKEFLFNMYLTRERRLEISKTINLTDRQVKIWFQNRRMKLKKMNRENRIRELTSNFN

In order of rising binding signal:
1. GCTTGGCC  10 upbm affinity estimate (log intensity, higher = more binding, comparable within an allelic series)
2. CCATTAAC  11.9 upbm affinity estimate (log intensity, higher = more binding, comparable within an allelic series)
3. GCCATTAA  12.2 upbm affinity estimate (log intensity, higher = more binding, comparable within an allelic series)

target: MSX2 (Homo sapiens, UniProt P35548 130-214); assay: PBM; 200 nM protein, PBS; conditions: dsDNA, one strand shown
Sequence (P35548 130-214): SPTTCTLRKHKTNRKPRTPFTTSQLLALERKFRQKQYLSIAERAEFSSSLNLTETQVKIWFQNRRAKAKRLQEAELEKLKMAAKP

In order of falling binding signal:
1. GCGCGCCC  9.64 upbm affinity estimate (log intensity, higher = more binding, comparable within an allelic series)
2. GCCAGGGC  9.44 upbm affinity estimate (log intensity, higher = more binding, comparable within an allelic series)
3. CCCGGACG  9.27 upbm affinity estimate (log intensity, higher = more binding, comparable within an allelic series)

target: T3, SIX6 (Homo sapiens, UniProt O95475 114-200, L167V); assay: PBM; 200 nM protein, PBS; conditions: dsDNA, one strand shown
T3 sequence: T1 sequence with Q26T, L54V

In order of falling binding signal:
1. AATGATAC  11.3 upbm affinity estimate (log intensity, higher = more binding, comparable within an allelic series)
2. ATGATATG  11.1 upbm affinity estimate (log intensity, higher = more binding, comparable within an allelic series)
3. CAAGGCCC  8.98 upbm affinity estimate (log intensity, higher = more binding, comparable within an allelic series)
4. GCTTGGCC  8.95 upbm affinity estimate (log intensity, higher = more binding, comparable within an allelic series)
5. GCGCGCCC  8.91 upbm affinity estimate (log intensity, higher = more binding, comparable within an allelic series)
6. GGCGGAAC  8.86 upbm affinity estimate (log intensity, higher = more binding, comparable within an allelic series)

target: ALX3 (Homo sapiens, UniProt O95076 139-225); assay: PBM; 200 nM protein, PBS; conditions: dsDNA, one strand shown
Sequence (O95076 139-225): as the sequence (O95076 139-225 N203Q) above, with Q65N counted along it

In order of rising binding signal:
1. GACCCAGC  7.56 upbm affinity estimate (log intensity, higher = more binding, comparable within an allelic series)
2. CGAGCGAC  7.63 upbm affinity estimate (log intensity, higher = more binding, comparable within an allelic series)
3. GCCGCAGC  7.89 upbm affinity estimate (log intensity, higher = more binding, comparable within an allelic series)

target: PROP1 (Homo sapiens, UniProt O75360 56-141); assay: PBM; 200 nM protein, PBS; conditions: dsDNA, one strand shown
Sequence (O75360 56-141): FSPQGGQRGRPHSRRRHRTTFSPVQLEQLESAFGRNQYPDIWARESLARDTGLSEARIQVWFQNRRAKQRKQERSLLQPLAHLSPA

In order of falling binding signal:
1. GCTTGGCC  6.59 upbm affinity estimate (log intensity, higher = more binding, comparable within an allelic series)
2. CCCGGACG  6.37 upbm affinity estimate (log intensity, higher = more binding, comparable within an allelic series)
